The panel holds about 83,000 compounds, 20% with a hit somewhere; the sample as a whole holds those more often.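 48-hour exposure, single concentration, 96-well plates; percent growth endpoint where 0 means no net growth. Active: below 10.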 Unmarked numbers belong to inactive results. Activity calls are given as the source filed them.

For the assay, the system named is SK-MEL-5 melanoma. The experiment in a line: NCI-60 one-dose screen, 48 h (100 = growth as untreated, 0 = no growth, -100 = all killed). The following applies: 10 µM unless noted. The procedure: Growth inhibition of the SK-MEL-5 human tumor cell line is measured as a screen for anti-cancer activity. Cells are grown in 96 well plates and exposed to the test compound for 48 hours. Compounds are tested at a single concentration, which is 10^-5 M for most compounds. The reported endpoint is percent growth (GI% or GIPRCNT), where numbers from 0 - 100% represent growth inhibition, and numbers from -100% - 0 represent cell death. For example, a value of 40 represents 60% growth inhibition. A value of 0 means no net growth occurred over the course of the experiment. A value of -40 indicates 40% of cells at the beginning of the experiment died by the end of the experiment. A value of -100 means all cells are dead at the end of the experiment.
NCI-60 Human Tumor Cell Lines Screen was performed using the standard one-dose NCI protocol, which is described in more detail at https://dtp.cancer.gov/discovery_development/nci-60/default.htm.
Compounds with GIPRCNT values below 10 were considered active. Activity score was based on GIPRCNT using the following formula: […]
Score is 0 for GIPRCNT values of 100 or above, 50 for GIPRCNT values of 0, and 100 for GIPRCNT values of -100.
`Cc1cc(SCc2ccc(Cl)cc2Cl)nc(SCc2ccc(Cl)cc2Cl)n1`: the growth is 96.1%.
Next, `CC1(C)N=C(N)N=C(N)N1c1ccc(F)c(C(F)(F)F)c1`: 22.8%; `COc1cc(Cn2cc3c(c2)-c2onc(CO)c2CC3)cc(OC)c1OC`: 83.3%.
`CCOC(=O)C(C)(CSSCC(C)(NC(=O)c1ccc2ccccc2c1)C(=O)OCC)NC(=O)c1ccc2ccccc2c1` (stereo not given): the growth is 109%.
Next, `CC(C)NCC(O)COc1ccc(CC(N)=O)cc1` (stereo not given): 94.9%; `COc1cccc(-c2nc3sccn3c2-c2ccnc(NCCNC(=O)c3ccccc3)n2)c1`: 55.3%.
Consider `ClC1c2ccccc2CCc2ccccc21`, for which the growth was 96.7%.
As for `O=C1COc2ccccc2C(=O)N1CCCCNc1ccccc1`, the growth was 99.3%.
In the case of `CCc1c(C)c2cc(-n3c(-c4ccc(OC)cc4)csc3=N)c(O)c(C)c2oc1=O` it was 4.4% (active).
Turning to `COc1cc(/C=C\c2cc(/C=C\c3ccc(O)c(OC)c3)n(C(=O)CNc3ccccc3OC)n2)ccc1O`, the growth was 44.8%.
In the case of `c1ccc(-c2nc3sc(C(c4ccccc4)c4ccccc4)nn3c2-c2ccccc2)cc1` it was 109%; in that of `Cc1cn(-c2nc3c(c(NCc4ccccc4)n2)COCC3)c2cccc(C(N)=O)c12`, -20.3% [0.5 µM] (active); in that of `CCC(C)Nc1ccc(N)cc1` (stereo not given), -6.02% (active).
On to `CCNc1ncnc2n[nH]nc12`, for which the growth is 98.7%.
Turning to `O=C(Nc1ccc(-n2ccc3c(NC(=O)c4ccccc4)nccc32)cc1)Nc1ccc(Cl)c(Cl)c1`, the growth was -97.9% (active).
In the case of `CCn1c(C)nc([N+](=O)[O-])c1Sc1nc(N)nc2nc[nH]c12` it was 59.2%.
For `COc1cc2nc(C(=O)N3CCCCC3)cc(Nc3ccccc3)c2cc1OC`, the growth is 95.6%.
In the case of `Nc1nc(Cl)c2c(C(F)(F)F)cn(CC3CCNCC3)c2n1`, the growth was 94.9%.
Consider `CCC1S/C(=N\N=C(/C)c2cccs2)N(c2ccccc2)C1=O` (stereo not given), for which the growth was 84.4%.
In the case of `C=C1C(=O)O[C@H]2[C@H]1CC/C(COC(=O)n1ccnc1C)=C\CC[C@@]1(C)O[C@@H]21` it was 106%.
In the case of `Nc1nc(=S)ss1` it was 110%; in that of `CCc1c2cc(Cl)ccc2n2cc(Cc3ccccc3)[nH]c(=O)c12`, 104%; in that of `FC(F)(F)c1cccc([Si](F)(c2cccc(C(F)(F)F)c2)c2cccc(C(F)(F)F)c2)c1`, 84.2%.
Next, `CCCCOc1nc2ccc(Cl)cc2cc1/C=C/C(=O)/C=C/c1ccc(OC)cc1`: 93.9%; `O=C(Nc1ccc(-n2ccc3c(NC(=O)c4ccccc4)ncnc32)cc1)Nc1cccc(Cl)c1Cl`: 14.9%.
Regarding `CCC1S/C(=N\N=C(/C)c2cc3ccccc3o2)N(c2ccccc2)C1=O` (stereo not given), the growth was 83.9%.
In the case of `COC(=O)c1oc2c(C(=O)/C=C/c3ccc(OC)cc3)c(OCCN3CCOCC3)ccc2c1C` it was -100% (active).
Next, `Cc1ccc(-c2nc3c(N=Nc4ccc(S(N)(=O)=O)cc4)c(N)nn3c(N)c2C#N)cc1`: -52.2% (active); `O=c1c2ccccc2[nH]n1Cc1ccc2c(c1)OCO2`: 100%.
In the case of `O=c1c(-c2ccc3c(c2)OCO3)coc2c(CO)c(O)ccc12`, the growth is 5.73% (active).
On to `COC(OC)C1(c2ccccc2)NC(=O)NC1=O` (stereo not given), for which the growth was 115%.
In the case of `Cc1cccc(Cc2cnc(NC(=O)CCc3ccc(C)o3)s2)c1` it was -11.7% (active); in that of `CCCC(=O)Oc1ccc(/C(=C(\C)c2ccc(Cl)cc2)c2ccc(OCCN(CC)CC)cc2)cc1`, -99.7% (active).
Consider `CC(=O)N1N=C2N(Cc3ccccc3)C(=O)c3c(sc4c3CCCC4)N2C1c1cn(-c2ccccc2)nc1-c1ccc(Cl)cc1` (stereo not given), for which the growth was 102%.
Consider `CCC1(C(N)=O)CC2C=CC1CC2` (stereo not given), for which the growth was 98.7%.
As to `O=C(Nc1ccc(-n2cc(-c3ccncc3)c(-c3ccc(O)c(Cl)c3)n2)cc1)c1cc(C(F)(F)F)cc(C(F)(F)F)c1`, the growth is 60%.
As to `CCCCCCCCN(CCCCCCCC)CC(O)c1cc(-c2ccccc2)nc2ccc(OC)cc12` (stereo not given), the growth was 46.5%.
In the case of `CCC1S/C(=N\N=C(/C)c2ccco2)N(c2ccccc2)C1=O` (stereo not given) it was 146%; in that of `CC(C)CNCC(=O)Nc1ccc(Cc2ccc(NC(=O)CNCC(C)C)cc2)cc1`, 40.3%.
Next, `COc1cc(-c2nc3sc(C)cn3c2/C=C2\C(=O)Nc3ccccc32)c(Br)c(OC)c1OC`: 10.4%.
